Bioassay records as filed in PubChem BioAssay.
A selection: hits, their analogues and other compounds. The true share with any hit is near 3.4%.
GLS inh: glutaminase GLS (human) inhibition; Potency, µM (doses to about 45.5 µM), usual class: inhibitors; GLS enzymatic activity, qHTS titration; hit rate 0.21% among 410,000; O94925
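hKGA in 45 mM KH2PO4 pH 8.2, 0.02% Tween-20 with pin-transferred compounds; 1 mM L-glutamine (stock) plus glutamate oxidase/HRP/Amplex Red coupling added. Fluorescence read initially and after 30 min at RT.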
PLK1 PBD inh: PLK1 (human) polo-box domain binding inhibition | AID 720504 | hit rate 2.8% among 360,000 | P53350 | Plk1 PBD binding of FITC phosphopeptide, fluorescence polarization | Potency, µM, actives largely listed as inhibitors; further: series mostly up to about 57 µM; nearly all actives have a fitted effect of over 65% in size
VDR inhibitor: vitamin D3 receptor (human) inhibition | P11473 | Potency, µM, most hits filed as inhibitors | hit rate 0.93% among 400,000 | VDR-SRC2-3 peptide fluorescence polarization, 2 h | AID 504847
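Signal is fluorescence polarization, reporting how far test compounds block the interaction of VDR with the SRC2-3 coregulator peptide after a 2 h room-temperature incubation.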
Mito fusion act: mitochondrial division inhibition or fusion activation; S. cerevisiae fusion-defective mutant growth rescue, CellTiterGlo 48 h; Potency, µM (series often up to 46.1 µM), usual class: activators; hit rate 0.23% among 320,000; further: nearly all actives have a fitted effect of over 45% in size
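S. cerevisiae fusion-defective temperature-sensitive mutants (e.g. fzo1-1, mgm1-5) grown 48 h at 37C in YPEG (ethanol/glycerol non-fermentable) medium with 23 nl compound per well; growth rescue read as CellTiterGlo luminescence.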
PKM2 act: PKM2 (human) enzyme activation. AID 1631. purified PKM2, Kinase-Glo ATP luminescence, activation; response scale: 0% is enzyme alone, no compound. Potency, µM (doses to about 57.5 µM), hits mostly activators. hit rate 0.34% among 260,000; further: nearly all actives have a fitted effect of over 55% in size
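hPK-M2, >95% pure; 0.1 mM ADP / 0.5 mM PEP final; imidazole pH7.2 buffer w/ 7 mM MgCl2, 50 mM KCl; 1 h RT; Kinase-Glo lum. Intermediate enzyme activity for dual inhibitor/activator qHTS.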
KAT2A inh: GCN5L2 (KAT2A) acetyltransferase inhibition | Q92830 | GCN5L2 HAT assay, ThioGlo1 CoA-SH fluorescence | Potency, µM (series often up to 58.9 µM), hits mostly inhibitors | hit rate 0.21% among 390,000 | AID 504327
Target sequence (Q92830 whole entry, looked up): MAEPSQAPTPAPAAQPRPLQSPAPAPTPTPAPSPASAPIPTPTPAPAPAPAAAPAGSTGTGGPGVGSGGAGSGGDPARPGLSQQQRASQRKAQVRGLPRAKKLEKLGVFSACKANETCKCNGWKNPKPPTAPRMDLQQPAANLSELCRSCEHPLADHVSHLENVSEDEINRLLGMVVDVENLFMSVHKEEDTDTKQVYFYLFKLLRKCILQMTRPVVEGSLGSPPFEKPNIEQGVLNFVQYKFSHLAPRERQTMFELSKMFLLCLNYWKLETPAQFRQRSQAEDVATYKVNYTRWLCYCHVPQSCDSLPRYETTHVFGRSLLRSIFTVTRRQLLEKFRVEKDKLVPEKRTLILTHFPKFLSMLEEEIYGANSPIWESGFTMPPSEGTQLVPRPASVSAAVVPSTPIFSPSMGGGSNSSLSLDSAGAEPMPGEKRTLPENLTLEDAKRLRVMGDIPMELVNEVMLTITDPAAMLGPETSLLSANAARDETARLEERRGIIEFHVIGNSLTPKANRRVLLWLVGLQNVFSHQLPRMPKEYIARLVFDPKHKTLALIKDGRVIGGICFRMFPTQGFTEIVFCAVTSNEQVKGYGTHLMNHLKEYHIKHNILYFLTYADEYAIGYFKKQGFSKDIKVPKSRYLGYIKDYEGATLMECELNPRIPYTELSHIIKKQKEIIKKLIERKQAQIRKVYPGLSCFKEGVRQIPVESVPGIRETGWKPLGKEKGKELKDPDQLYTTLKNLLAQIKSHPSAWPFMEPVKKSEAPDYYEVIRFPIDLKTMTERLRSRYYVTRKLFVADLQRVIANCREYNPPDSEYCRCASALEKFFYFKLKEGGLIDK
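Compounds, pin-transferred from DMSO stocks, meet 20nM GCN5L2 for 15 min before the reaction begins with H3(1-25) peptide (75uM) and acetyl-CoA (70uM). Thiol-reactive ThioGlo1 reports CoA release over 20 min at room temperature.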
A number is an active result; 0 = inactive; ? = inconclusive; - = no result given; [ ] = dose if it differs, or a comment. The call rests on the fitted dose curve; in most records, active means well fitted curve in the direction sought with a large enough effect; inconclusive means small, poorly fitted or top-dose-only effect, or another doubt; inactive means no such curve, though single readings can be large; an effect the other way counts as inactive or inconclusive.

SMILES	GLS inh	PLK1 PBD inh	VDR inhibitor	Mito fusion act	PKM2 act	KAT2A inh
CC1=NN(c2ccccc2)C(=O)/C1=C\N(O)c1ccccc1	0	?	0	0	0	0
O=S(=O)(Nc1ccc(S(=O)(=O)N2CCCC2)cc1)c1ccccc1Br	0	0	0	0	-	0
CC(C)(C)N1C(=O)c2ccccc2NC(=O)C1C(=O)NCc1ccco1 (stereo unspecified)	-	0	-	-	-	-
O=C(c1ccc(S(=O)(=O)c2cccc(Cl)c2)c([N+](=O)[O-])c1)N1CCN(Cc2ccccc2)CC1	0	0	0	?	3.2µM	0
O=C(O)CCN1C(=O)/C(=C2\C(=O)N(Cc3ccccc3Cl)c3ccccc32)SC1=S	-	-	-	0	-	0
COC(=O)c1c(N(S(C)(=O)=O)S(C)(=O)=O)sc2c1CCN(c1ncc(C(F)(F)F)cc1Cl)C2	0	0	0	0	0	0
CC1C(=O)CCC2[C@]1(C)CCC1[C@]2(C)CC[C@@]2(C)C3CC(C)(C)CC[C@]3(C)CC[C@@]12C (stereo partly specified)	-	-	0	-	-	0
COc1ccc(-n2c(=O)c(-c3cn(C)c4ccccc34)nc3cncnc32)cc1	-	-	0	-	-	0
COc1ccc(CN2CCCCC2C(=O)Nc2ccc(OC)c(OC)c2)cc1OC (stereo unspecified)	0	0	0	0	0	0
COc1ccc(/C=C/C(=O)c2cccs2)c(OC)c1	-	-	11µM	-	-	?
COc1cccc(CNC(=O)CCS(=O)(=O)c2ccc3c(c2)oc(=O)n3C)c1	0	0	0	0	-	0
CC(C)C(Sc1nc(-c2ccccc2)cc(-c2ccccc2)c1C#N)C(=O)O (stereo unspecified)	0	19µM	0	0	0	?
COc1ccc(-c2cc(-c3ccccc3)nc(SC(C)C(=O)O)c2C#N)cc1 (stereo unspecified)	0	27µM	?	0	0[11.5 µM]	0
CN(C)CCNc1ccc(CO)c2sc3ccc(O)cc3c(=O)c12	0	0	0	-	-	-
COc1cccc(NC(=O)CSc2nnc3[nH]c(=O)cc(-c4ccccc4)n23)c1	0	-	0	-	-	0
CC(Oc1cccc(Cl)c1)C(=O)Nc1nc(-c2ccccn2)cs1 (stereo unspecified)	0	18.9µM	0	?	-	0
CCOc1ccccc1CNS(=O)(=O)c1cc2c(cc1C)NC(=O)CO2	0	-	0	-	-	0
CN=CC1=C(O)c2ccccc2C1=O	0	0	0	0	0	0
O=C1C2CCCN2C(=S)N1c1ccccc1 (stereo unspecified)	0	13.4µM	0	0	-	0
O=C(NCCO)c1cc2cc(Cl)cc(Cl)c2oc1=O	?	13µM	?	0	0	?
CC1=NN(C(=O)c2ccccc2)C(O)(c2ccc(Br)cc2)C1 (stereo unspecified)	0	0	0	0	0	0
CC(=O)n1c(C=Nc2ccc(Cl)cc2)c(O)c2ccccc21	0	6.7µM	0	0	0	0
COc1ccc(Cn2c(CCC(=O)Nc3cc(C)cc(C)c3)nc3cccnc32)cc1	0	-	0	-	-	0
Cc1ccc(N2CC(NC(=O)CCc3ccccc3)CC2=O)cc1C (stereo unspecified)	0	-	0	-	-	0
COC(=O)Nc1ccc(SCC(=O)c2cccc([N+](=O)[O-])c2)cc1	0	13.4µM	?	0	-	0
SMILES	GLS inh	PLK1 PBD inh	VDR inhibitor	Mito fusion act	PKM2 act	KAT2A inh
COc1ccc(NC(=O)CC(C)C)c([N+](=O)[O-])c1	0	0	0	0	0	0
Cn1cnc([N+](=O)[O-])c1S(=O)(=O)Oc1ccccc1	0	?	25.1µM	-	-	-
Cc1ccc(C)c(N2CCN(S(=O)(=O)c3ccc(-c4coc(C)n4)cc3)CC2)c1	0	-	0	-	-	0
NC1=NC(=O)/C(=C/c2cc(Br)c(O)c(Br)c2)S1	0	0	0	0	-	0
CCC(=O)O[C@@H](OP(=O)(CCCCc1ccccc1)CC(=O)N1C[C@H](C2CCCCC2)C[C@H]1C(=O)O)C(C)C (stereo partly specified)	0	-	0	-	-	0
COC(=O)c1cc(NC(=O)Cc2ccc(OC)c(OC)c2)cc(C(=O)OC)c1	0	27µM	?	0	0	0
CC1(C)C(=O)N(CC(=O)Nc2ccc(Br)cc2F)c2ccccc21	0	-	0	-	-	0
Cc1cccc(N=C2NC(=O)/C(=C/C=C/c3ccco3)S2)c1C	0	15µM	?	?	?	0
Cc1cc(C)nc(NC(=O)c2cc(-c3ccc(C)s3)nc3ccccc23)c1	0	0	0	0	0	0
CCC(=O)Nc1cccc(C2=NOC3(C2)C[C@@H](C(N)=O)N(C(=O)COc2ccc(Cl)cc2)C3)c1 (stereo partly specified)	0	0	0	0	0	0
CCOc1ccc2c(c1)c1nnc(SCC3CCCO3)nc1n2C (stereo unspecified)	0	26.7µM	0	0	0	0
CC(NC(=O)Nc1ccccc1O)(C(F)(F)F)C(F)(F)F	0	27µM	0	0	0	0
CCOC(=O)N1CCN(C(=O)CSCC(=O)N=c2sc3cc(OC)ccc3n2C)CC1	0	27µM	?	-	-	-
Cc1[nH][nH]c(=O)c1C(c1ccc(Cl)cc1)c1c(C)[nH][nH]c1=O	0	30µM	0	0	0[11.5 µM]	0
O=C(c1ccc(Cl)cc1)C1CCN(C(=O)C2CC2)CC1	0	0	0	0	0	14µM
O=C(/C=C/c1ccc2c(c1)OCO2)c1cccs1	-	-	20µM	-	-	0
CCCCOc1ccc(C(=O)N(CC)CC(=O)NCc2cccs2)cc1	0	0	0	0	0	0
CCNc1ccc(Br)cc(C(=O)/C=C/c2ccccc2Cl)c1=O	0	?	28µM	-	-	-
COCOCCn1cc(CN2CCS(=O)(=O)N(Cc3ccc(-c4ccc(OC)cc4)cc3)C(C(C)C)C2=O)nn1 (stereo unspecified)	0	0	-	-	-	-
CC(=O)N1CC(C)Sc2ccc(S(=O)(=O)NC3CCCCC3C)cc21 (stereo unspecified)	0	30µM	0	0	0[0.46 µM]	0
N#CC1=C(S)N(c2ccc(F)cc2)C2(CCCCC2)NC1=O	0	0	?	0	0	0
CCn1nc(NS(=O)(=O)c2ccc(NC(C)=O)cc2)c2cc3ccc(C)cc3nc21	0	?	0	0	-	0
COc1ccc(N2CCN(C(=O)CSc3nnc4n3C(C)(C)Cc3ccccc3-4)CC2)cc1	0	0	0	0	0	0
Cc1cc(OCCn2cnc3ccccc3c2=O)cc(C(C)C)c1	0	21.2µM	0	0	0	0
